The campaign covered roughly 370,000 compounds. About 2,600 (0.7%) were called active. The sample holds actives, similar compounds and a random draw of the others, so the mix is not that of the screen.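 The calls were made as follows: active = inhibition above a cutoff: mean of compounds within the control limits plus 3 SD of those (cut at about 17% in these data); inactive = the rest.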
The molecules below were run against Sialate O-acetylesterase (Homo sapiens) (UniProt Q9HAT2) (assay: human SIAE inhibitors, primary screen, biochemical, fluorescence polarization, FP-Rh probe, 1536-well HTS (AID 1053197;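 also: 0% = plate median of compound wells and 100% = probe without SIAE protein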)). Conditions: SIAE FP-Rh probe binding, at 9.66 µM, stronger effect = higher value.
Chain of Sialate O-acetylesterase (Homo sapiens) (Q9HAT2 whole entry, looked up): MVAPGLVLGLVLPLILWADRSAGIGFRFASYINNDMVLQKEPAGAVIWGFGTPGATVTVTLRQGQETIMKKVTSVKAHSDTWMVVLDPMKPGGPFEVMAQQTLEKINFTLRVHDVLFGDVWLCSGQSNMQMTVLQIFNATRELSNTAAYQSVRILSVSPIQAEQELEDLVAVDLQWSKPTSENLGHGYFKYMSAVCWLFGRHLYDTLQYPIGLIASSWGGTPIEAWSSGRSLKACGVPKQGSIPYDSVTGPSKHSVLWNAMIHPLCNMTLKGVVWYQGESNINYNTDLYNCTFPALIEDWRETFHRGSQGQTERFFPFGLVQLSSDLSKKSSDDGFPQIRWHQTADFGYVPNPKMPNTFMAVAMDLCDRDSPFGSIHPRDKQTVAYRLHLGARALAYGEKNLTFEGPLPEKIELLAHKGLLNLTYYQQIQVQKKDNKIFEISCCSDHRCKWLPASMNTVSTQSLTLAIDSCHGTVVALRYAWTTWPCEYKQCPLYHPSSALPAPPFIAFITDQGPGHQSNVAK

| SMILES | inhibition |
| --- | --- |
| O=C(Nn1c(SCc2ccc([N+](=O)[O-])cc2)nc2ccccc2c1=O)c1ccc(F)cc1 | -45.6% (inactive) |
| COC(=O)CC1CCc2cc(C)cc(C(CC(C)C)NC(=O)[C@H](CC(C)C)NC(=O)OCc3ccccc3)c2O1 (stereo partly drawn) | 4.19% (inactive) |
| CN[C@H]1C[C@H]2c3cc(N4CCOCC4)ccc3CCN2C[C@H]1[C@H](C)O | 3.31% (inactive) |
| O=C(NC1CCCCN(Cc2cccc(C(F)(F)F)c2)C1=O)c1ccccc1I (stereo not drawn) | 8.59% (inactive) |
| O=C(OC12CCCN(C1)/C(=C/c1ccccc1)C2)c1ccco1 (stereo not drawn) | 0.28% (inactive) |
| CNC(=S)NNC(=O)c1oc2nc(-c3ccccc3)cc(-c3ccco3)c2c1N | 17.2% (active) |
| Cc1ccc(NC(=S)NCCN2CCOCC2)cc1 | 57.3% (active) |
| CCOC(=O)[C@]12CCCCC/C=C\1N(Cc1ccc(OC)cc1)C(=O)[C@H]2CC(=O)NCc1ccc(C)o1 | 4.67% (inactive) |
| C=CCN1C(=O)[C@H](CC(=O)NCCCN2CCCC2=O)[C@@]2(C(=O)OCC)CCCC=C12 | 4.17% (inactive) |
| N#CCC[C@H]1CC[C@]2(CCCN(Cc3ccc(Cl)cc3)C2)O1 | 1.15% (inactive) |
| CCN(C(=O)COC(=O)c1cc(S(=O)(=O)N2CCc3ccccc32)ccc1OC)C1CCS(=O)(=O)C1 (stereo not drawn) | -1.8% (inactive) |
| CCOC(=O)C1=C(C)NC2=C(C(=O)CC(C)(C)C2)C1c1ccc2c(c1)OCO2 (stereo not drawn) | -1.17% (inactive) |
| COc1ccc(C(=O)OCCN2CCN(C3CN(Cc4cn(Cc5ccccc5F)nn4)S(=O)(=O)C3)CC2)cc1OC (stereo not drawn) | 3.42% (inactive) |
| Cc1ccc(-c2csc(NCCc3nc4cc(Cl)c(Cl)cc4n3CCOCCO)n2)cc1 | 1.85% (inactive) |
| CCOC(=O)[C@]12CCCC3=C1N(CCC3)C(=O)[C@@H](CC(=O)NCC13CC4CC(CC(C4)C1)C3)C2 | -1.2% (inactive) |
| CCOC(=O)C1(Cc2ccccc2)CCN(Cc2cn(C(C)=O)c3ccccc23)CC1 | -0.8% (inactive) |
| CC(=O)Nc1cccc(Nc2ccc(C#N)cc2)c1 | 7.95% (inactive) |
| C=CCN(C(=O)[C@@H](CCCC)[C@@H](O)c1ccc(Cl)cc1)c1ccccc1 | -2.75% (inactive) |
| CCN(CC)CCCC(C)n1c2nc(=O)[nH]c(=O)c-2nc2cc(Cl)ccc21 (stereo not drawn) | 29.6% (active) |
| O=C(CSc1nc2ccccc2s1)N=Nc1c(O)[nH]c2ccccc12 | -11.1% (inactive) |
| CCCCCCCCNS(=O)(=O)/C=C/c1cc(C)ccc1CNC(=O)OC(C)(C)C | -1.33% (inactive) |
| Nc1ncnc2c1ncn2[C@@H]1O[C@H](C(=O)NCC(F)(F)F)[C@@H](O)[C@H]1O | 51.2% (active) |
| CC(=O)Nc1ccc(/C=N/Nc2ccc(C(=O)c3c(C)cc4ccccn34)cc2[N+](=O)[O-])cc1 | 9.63% (inactive) |
| CCN(/N=C/c1ccc(N(C)C)cc1)c1nc2ccccc2[nH]1 | 4.94% (inactive) |
| COc1ccccc1OCC(=O)OCn1c(SC)nnc(C)c1=O | -6.49% (inactive) |
| CCC(C)c1ccc(O)c(/C=N/O)c1 (stereo not drawn) | 23.1% (active) |
| CC(C)=CCCC1(C)C=Cc2c(ccc3c2[nH]c2cc(O)c(C)cc23)O1 (stereo not drawn) | 20.8% (active) |

| SMILES | inhibition |
| --- | --- |
| Cc1nc2ccc(C(=O)N3CCSCC3)cc2s1 | 80.7% (active) |
| Oc1ccc(C2Nc3cccc4cccc(c34)N2)cc1 | 58.9% (active) |
| COC(=O)[C@]12C[C@H](CC(=O)NCc3cccc4ccccc34)C(=O)N(CCc3ccc(OC)c(OC)c3)C1=C[C@H](C1CCCC1)O[C@@H]2C | -2.97% (inactive) |
| Cc1ccc(NC(=O)[C@H](Cc2ccccc2)NC(=O)CC[C@H]2O[C@@H](n3ccc(=O)[nH]c3=O)[C@H](O)[C@@H]2O)cc1C | 0.53% (inactive) |
| O=C1CCCC(O)=C1N=Nc1ccc2ncsc2c1 | 4.95% (inactive) |
| COc1ccc(CSc2nnc(-c3cccc(C)c3)n2C)cc1 | 4.99% (inactive) |
| Nn1c(SCC(=O)N2c3ccccc3Sc3ccccc32)nnc1-c1n[nH]c2c1CCC2 | -8.15% (inactive) |
| COc1cc(C(=S)NC2CCCCC2)ccc1O | 2.61% (inactive) |
| CC(=O)NC(c1cccs1)c1cc(Br)c2cccnc2c1O (stereo not drawn) | 20.8% (active) |
| Cc1ccc(-c2nnc(SCC(=O)Nc3ccc(Oc4ccccc4)cc3)n2Cc2ccco2)cc1 | -0.26% (inactive) |
| CSc1ccc(Oc2cccc3c2S(=O)(=O)N([C@H](C)c2ccccc2)C[C@@H](COCc2ccccc2)O3)cc1C | -4.88% (inactive) |
| COc1ccc(C(=O)OCCN(C)C2CN(Cc3cn(Cc4cccc(C)c4)nn3)S(=O)(=O)C2)cc1OC (stereo not drawn) | -4.69% (inactive) |
| Cc1ccc(C2=CCN(C)C(=O)N2c2ccc(Cl)cc2)cc1 | -0.37% (inactive) |
| Cc1cccc(N2C(=O)SC(N(CC(=O)O)c3cccc(C)c3)C2=O)c1 (stereo not drawn) | 1.65% (inactive) |
| CCn1c2ccccc2c2cc(NC(=O)CSc3nnc(-c4ccccc4)n3-c3ccc(C)cc3)ccc21 | 4.72% (inactive) |
| COc1ccc(-n2c(SCC(=O)NC3CCCC3)nnc2-c2ccncc2)cc1 | 6.27% (inactive) |
| CC(=O)Nc1ccc(Nc2cc(C)nc(Nc3ccc(NC(C)=O)cc3)n2)cc1 | 19.1% (active) |
| CCCC[C@H]1C2CC(OC(=O)NCc3ccccc3)C(C2)[C@H]2CCCCN21 (stereo partly drawn) | -0.4% (inactive) |
| S=C(Nc1ccc(Br)cc1Cl)NC1CCN(Cc2ccccc2)CC1 | 5.25% (inactive) |
| O=C(CSc1nc2ccccc2n1Cc1ccccc1)NNC(=S)Nc1ccccc1 | 2.33% (inactive) |
| CCOc1ccc(Oc2c(Cl)cnn(-c3ccc(C)cc3)c2=O)cc1 | -1.82% (inactive) |
| Cc1[nH]c2ccccc2c1C(=O)CN1CC(C)CC(C)C1 (stereo not drawn) | -1.61% (inactive) |
| COc1ccc(NC(=O)CSc2ccc(-c3ccco3)nn2)c(OC)c1 | 4.03% (inactive) |
| COc1ccc(C2NC(=O)C(=O)/C2=C(\O)c2ccc(Cl)cc2)cc1OC (stereo not drawn) | 0.15% (inactive) |
| Cc1c(CN2CCCCC2)c(O)n(CCO)c(=O)c1C#N | -5.55% (inactive) |
| COc1ccc([C@H]2OC(=O)C[C@H]2C(=O)N2CCN(c3ccccc3F)CC2)cc1OC | -5.68% (inactive) |

From PubChem BioAssay AID1053197 (The Scripps Research Institute Molecular Screening Center, 2014)
